CF NFkB block: inhibitors of cystic fibrosis induced NF-kB | KKLEB NF-kB-GFP reporter, PAF-induced, GFP fluorescence overnight | inhibition, % at 5 µM | actives 0.86% (n = 360,000) | AID 588850;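 active = at least 50% inhibition at 5 µM, scaled per plate between neutral and stimulator controls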;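 also: PAF is a Pseudomonas aeruginosa culture filtrate used as stimulus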
TRPM1 prom inh: inhibitors of MITF-driven TRPM1 promoter in melanoma cells | SK-MEL-5 TRPM1 promoter luciferase, 24 h | inhibition, % at 12.5 µM | actives 0.83% (n = 330,000) | AID 488899;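 active = mean inhibition across replicates of 60% or more, whatever share of single replicates reaches that level; inconclusive = some that reach 60%, reason not given; inactive = mean inhibition across replicates below 60%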
EBV LMP1 NFkB: reduces LMP1-driven NF-kappaB luciferase signal | LMP1-induced NF-kappaB luciferase reporter cells, luminescence | inhibition, % at 12.5 µM | actives 0.69% (n = 350,000) | AID 504558; in the data active = inhibition above about 41%; inconclusive = no clear call, values can overlap the other calls
Peg3 prom inh-1: reduces Peg3 promoter-driven luciferase expression in HeLa; inhibition, % at 20 µM; actives 1.7% (n = 360,000); HeLa PEG-Prom luciferase reporter, luminescence, overnight; AID 588405;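 active = inhibition of at least 50% at 20 µM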
KKLEB cytotox: reduces viability of KKLEB cystic fibrosis airway cells | KKLEB CF airway cells viability, ATPlite luminescence, overnight; hits give low values; cells stimulated with P. aeruginosa culture filtrate | activity change (cytotoxicity), % at 5 µM | actives 0.36% (n = 360,000) | AID 602141;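 active = corrected activity change at or below -50% at 5 µM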
Shn3 3UTR inh: inhibitors of Schnurri-3 3'UTR reporter in osteoblasts; actives 0.52% (n = 360,000); inhibition, % at 12.5 µM; Clone20 osteoblast Shn3 3'UTR firefly luciferase, 24 h; AID 588674;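 active = mean inhibition of at least 75% with every replicate also reaching 75%; inconclusive = mean inhibition at least 75% but some replicate below; inactive = mean inhibition below 75%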
Peg3 prom inh-2: Peg3 promoter inhibition confirmation. shares compounds with Peg3 prom inh-1. HeLa PEG-Prom luciferase reporter, luminescence, overnight. inhibition, % at 20 µM. actives 84% (n = 1,300). AID 602417;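 active = at 20 µM dose, 40% or more inhibition averaged across four replicates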
Of the large screens only hits and unclear results are named; the others gave an inactive call (follow-up assays come after a bar, where shown). This is a sample that favours compounds with a hit; in the whole collection about 2.9% have one here.

CN(C)C(=S)Oc1ccccc1C1SCCS1	none (no result: TRPM1 prom inh)
CC(C)c1ccc(/C=N/NC(=O)c2nnn(-c3nonc3N)c2CN(C)C2CCCCC2)cc1	Peg3 prom inh-1 65 | Peg3 prom inh-2 inactive
CCN(Cc1ccccc1)S(=O)(=O)c1ccc(C(=O)N(CCCN(C)C)c2nc3cc4c(cc3s2)OCCO4)cc1	Peg3 prom inh-1 53.3 | Peg3 prom inh-2 72.5
Cn1cc(/C=N/n2cnc3sc4c(c3c2=O)CCCC4)c2ccccc21	none
O=S(=O)(Nc1ccc(F)cc1)N1CCOCC1	none
CC1(C(=O)NS(=O)(=O)c2ccc(F)cc2F)CCN1C(=O)CCc1ccc(Cl)cc1Cl (centres undefined)	none (no result: TRPM1 prom inh, EBV LMP1 NFkB)
O=C(NC(=O)c1ccccc1)Nc1ccccn1	TRPM1 prom inh 81, EBV LMP1 NFkB 71, Peg3 prom inh-1 90 | Peg3 prom inh-2 77
Cc1ccc(F)c(S(=O)(=O)NC(=O)C2(C)CCN2C(=O)Cc2cccc3ccccc23)c1 (centres undefined)	none (no result: TRPM1 prom inh, EBV LMP1 NFkB)
Cc1ccn2c(NC3CCCC3)c(-c3ccncc3)nc2c1	none
CCN(CC)CCC(c1ccc(N(C)C)cc1)c1c(OC)cc(OC)c2c(-c3ccccc3)cc(=O)oc12 (centres undefined)	Peg3 prom inh-1 84 | Peg3 prom inh-2 inactive
Cc1cccc(C)c1NC(=O)CNC(=O)C12CC3CC(CC(O)(C3)C1)C2	none
O=C1/C(=C/c2ccccc2)CCC1C1CCCC1 (centres undefined)	none
CCN(CC(=O)Nc1c(F)cccc1F)C(=O)c1ccc(OC)c(S(=O)(=O)NC2CCCC2)c1	none (no result: TRPM1 prom inh)
Cc1cc(C)c(C)c(S(=O)(=O)N2CCN(C(=O)c3cc(=O)[nH]c4ccccc34)CC2)c1C	Peg3 prom inh-1 58.9 | Peg3 prom inh-2 58.4
O=C(NNC(=O)c1cccnc1SCc1cccc([N+](=O)[O-])c1)c1ccccn1	Peg3 prom inh-1 54.8, Shn3 3UTR inh 96.5 | Peg3 prom inh-2 69.8
COc1ccc(Br)cc1/C=N/Nc1cccc(C(=O)O)c1	none
O=C(c1cnc(N2CCN(c3ncccn3)CC2)c2ccccc12)N1CCN(c2ncccn2)CC1	Peg3 prom inh-1 60 | Peg3 prom inh-2 inactive
O=C(N/N=C(\c1ccccc1)c1ccccn1)c1cccc([N+](=O)[O-])c1	TRPM1 prom inh 82.9, Peg3 prom inh-1 51.0, Shn3 3UTR inh 91.6 | Peg3 prom inh-2 61.5
CS(=O)(=O)c1ccc(C(=O)NCCN2C(=O)S/C(=C\c3cccnc3)C2=O)cc1[N+](=O)[O-]	CF NFkB block 78, TRPM1 prom inh 69, Peg3 prom inh-1 99, KKLEB cytotox -68 | Peg3 prom inh-2 54
COCCCNC(=O)/C=C1\Sc2ccccc2N(Cc2ccccc2F)C1=O	none
CCN(CC)c1ccc2c(C)c(Cl)c(=O)oc2c1	none
O=C(O)CCCCNCc1ccccc1	none
Fc1ccc(Nc2nc(-c3ccncc3)nc3ccccc23)cc1F	Peg3 prom inh-1 54.3 | Peg3 prom inh-2 inactive
O=C1NC(Cc2ccccc2)c2nc3ccc(Cl)cc3c(=O)n2-c2cc3ccccc3cc21 (centres undefined)	none (no result: TRPM1 prom inh)
COc1ccc(C(=O)NC(=O)Nc2cc(C)ccn2)cc1	TRPM1 prom inh 70, EBV LMP1 NFkB 68, Peg3 prom inh-1 72, KKLEB cytotox -55 | Peg3 prom inh-2 inactive
Cc1[nH]n2c(=O)cc(C(C)(C)C)nc2c1-c1ccccc1	Peg3 prom inh-1 54.5 | Peg3 prom inh-2 50.5
C=CCN(CC=C)Cc1cc(=O)oc2cc(C)c(C)cc12	none (no result: TRPM1 prom inh, EBV LMP1 NFkB)
NCC(=O)NCC(=O)NC[C@H]1O[C@@H](n2cnc3c(N)ncnc32)[C@H](O)[C@@H]1O	none
CCOc1ccc(-n2c(C)c(C(=O)O)c3cc(OC)ccc32)cc1	none
CCN1C(=O)[C@H]2[C@@H](c3ccc(C)cc3)N[C@]3(CCCN(Cc4ccc(OC)cc4)C3=O)[C@H]2C1=O	none (no result: TRPM1 prom inh)
FC(F)Oc1ccc(C2=Nn3c(nnc3-c3ccccc3Cl)SC2)cc1OCC1CC1	none
C=C1CC(Cn2cc(Br)c(=O)[nH]c2=O)(c2ccc(-c3ccccc3)cc2)OC1=O (centres undefined)	CF NFkB block 87.1, TRPM1 prom inh 108.6, Peg3 prom inh-1 99.6, Shn3 3UTR inh 94.8 | Peg3 prom inh-2 97.5
CC1=C(O)c2ccccc2C(=O)C1=O	none (no result: TRPM1 prom inh, EBV LMP1 NFkB)
COCCNC(=O)C1(C)CCCN(Cc2cccc(OC(=O)c3ccccc3)c2)C1 (centres undefined)	none (no result: TRPM1 prom inh, EBV LMP1 NFkB)
Nc1ccn([C@@H]2O[C@H](CNCc3ccc(N4CCNCC4)cc3)[C@@H](O)[C@H]2O)c(=O)n1	none (no result: TRPM1 prom inh)
CN1CCN(c2ccc(-c3ccc4ccccc4n3)cc2)CC1	TRPM1 prom inh 76, EBV LMP1 NFkB 83, Peg3 prom inh-1 105, KKLEB cytotox -59, Shn3 3UTR inh inconclusive | Peg3 prom inh-2 95
O=C(NN=Cc1c(F)c(F)c(F)c(F)c1F)c1ccc(NS(=O)(=O)c2cccs2)cc1	Peg3 prom inh-1 57.0 | Peg3 prom inh-2 inactive
COc1cc(N=Nc2c(O)c3ccccc3[nH]c2=O)c(OC)cc1N=Nc1ccccc1	Peg3 prom inh-1 59 | Peg3 prom inh-2 83
O=C(O)CSCC(=O)Nc1ccc(C2CCCCC2)cc1	TRPM1 prom inh 74, EBV LMP1 NFkB 58, Peg3 prom inh-1 71 | Peg3 prom inh-2 77
COC(=O)C(C#N)(CCC(=O)c1ccccc1)CCC(=O)c1ccccc1	none (no result: TRPM1 prom inh, EBV LMP1 NFkB)
CCOc1cc(/C=C\[N+](=O)[O-])ccc1OCC(=O)Nc1ccccc1C	TRPM1 prom inh 91, Peg3 prom inh-1 115, Shn3 3UTR inh 95 | Peg3 prom inh-2 91
Oc1cccc2cc(Nc3ccccc3)cnc12	Shn3 3UTR inh 94.5 (no result: TRPM1 prom inh, EBV LMP1 NFkB)
CCCCNC(=O)C(C)N(CCN(C)C)C(=O)CCCN1C(=O)NC(c2ccc([N+](=O)[O-])cc2)C(C(=O)OCc2ccccc2)=C1C (centres undefined)	Peg3 prom inh-1 57 | Peg3 prom inh-2 inactive
CN(Cc1ccccc1)C(=O)C1(C)CCN1C(=O)Cc1ccc(Cl)cc1Cl (centres undefined)	none (no result: TRPM1 prom inh, EBV LMP1 NFkB)
CCn1cc(C(=O)NCCC(C)C)c(=O)c2cc(F)c(N3CCN(C(=O)c4ccco4)CC3)cc21	Peg3 prom inh-1 64 | Peg3 prom inh-2 49
O=Nc1c(O)ccc2cc(S(=O)(=O)O)ccc12	Peg3 prom inh-1 62 | Peg3 prom inh-2 68
CC(C)(C)c1ccc(CN2N=Nc3ccccc3S2(=O)=O)cc1	Peg3 prom inh-1 94 | Peg3 prom inh-2 55

Bioassay records (PubChem BioAssay)
